Only some compounds are listed: those with a hit (about 7.8% of all), similar ones and a draw of the others.
LASV entry inh: qHTS for Inhibitors of binding or entry into cells for Lassa Virus; Lassa virus pseudotype entry inhibition, cell reporter; Potency, µM (titrated, usually from 37.9 µM), for inactives: at the highest dose activity change, negative = inhibition, hits mostly inhibitors; 300,000 compounds, 1.2% hits; AID 540256, 2011; calls by dose curve; tested in HEK293 cells; note: potency is the fitted concentration of half-maximal effect; nearly all actives have a fitted effect of over 50% in size
HCV inhibitor: qHTS Assay for Inhibitors of Hepatitis C Virus (HCV) | Potency, µM (highest dose often 41.8 µM), without a hit: top-dose activity change, negative = inhibition, usual class: inhibitors | 340,000 compounds, 3.4% hits | Huh7.5.1 HCVcc-Cre infection, luciferase reporter, 44 h; active = well fitted inhibition curve with a large enough effect; inconclusive = small, poorly fitted or top-dose-only effect, or another doubt; inactive = no such curve, though single readings can be large or run the other way; note: potency is the fitted concentration of half-maximal effect
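Cells seeded at 1,000/well and cultured 4 h, then compounds added followed by HCVcc-Cre virus (~0.5 moi). After 44 h further culture, luciferase substrate was added, plates held 15 min at room temperature, and luminescence read for 15 sec.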
HCMV antiviral: qHTS Assay for inhibitors of the human cytomegalovirus (HCMV); AID 1259415, 2018; 410,000 compounds, 4.5% hits; activity change, negative = inhibition, % at 57.5 µM; HFF cells, HCMV-luciferase reporter, 72 h; active compounds read low; in the data active = activity change below about -60%; inconclusive = no clear call, values can overlap the other calls; inactive = above about -39%
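Two-dose cell screen: HFF monolayers treated with compounds and infected with luciferase-expressing HCMV at 1 PFU/cell, 72 h at 37C, then lysed for luciferase measurement.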
VACV mCherry inh: qHTS for Stage-Specific Inhibitors of Vaccinia Orthopoxvirus: mCherry Reporter Primary qHTS; 310,000 compounds, 0.63% hits; Potency, µM (series often up to 36.5 µM), without a hit: top-dose activity change, negative = inhibition, hits mostly inhibitors; Vaccinia virus mCherry reporter infection, fluorescence; AID 720579, 2013; calls by dose curve; tested in A549 cells; note: potency is the fitted concentration of half-maximal effect; nearly all actives have a fitted effect of over 35% in size
Marburg entry inh: qHTS for inhibitors of binding or entry into cells for Marburg Virus; Marburg virus pseudotyped entry inhibition, cell reporter; Potency, µM (series often up to 37.8 µM), without a hit: top-dose activity change, negative = inhibition, usual class: inhibitors; 300,000 compounds, 1.8% hits; AID 540276, 2011; calls by dose curve; tested in HEK293 cells; note: potency is the fitted concentration of half-maximal effect
VACV Venus inh: qHTS for Stage-Specific Inhibitors of Vaccinia Orthopoxvirus: Venus Reporter Primary qHTS; 330,000 compounds, 0.46% hits; Potency, µM (doses to about 36.5 µM), for inactives: at the top dose activity change, negative = inhibition, usual class: inhibitors; AID 720580, 2013; Vaccinia virus Venus reporter expression, fluorescence; calls by dose curve; tested in A549 cells; note: potency is the fitted concentration of half-maximal effect; nearly all actives have a fitted effect of over 30% in size
Numbers without * were called inactive; i = inactive; ? = inconclusive; · = not tested or not shown; + = active, no number; [ ] = another dose, or the depositor's remark. % is set by controls: 0 for no effect and ±100 for the full control effect.

SMILES	LASV entry inh	HCV inhibitor	HCMV antiviral	VACV mCherry inh	Marburg entry inh	VACV Venus inh
CCn1c(=O)cc(SCC(=O)N2CCC(C)CC2)c2ccccc21	9.9%	?	57.1	·	?	·
C=CCn1c(SCC(=O)c2cc(C)n(C(C)COC)c2C)nc2sc(C)c(C)c2c1=O (stereo not given)	9.2µM*	10µM*	-5.3	·	-10.4%	·
COC(=O)C(C)Sc1nc2c([nH]c3ccccc32)c(=O)n1-c1ccc(OC)cc1 (stereo not given)	-14.4%[46.1 µM]	·	19.5	3.7%	·	-2.0%
COc1ccc(-c2cc(C(F)(F)F)nc(S(=O)(=O)CCCC(=O)Nc3cccc(O)c3)n2)cc1OC	?	11.2µM*	-98.8*	?	?	-16.4%
N#CC1=C(N)OC2=C(CCc3ccccc32)C1c1ccccc1 (stereo not given)	?	?	-92.5*	?	?	?
Cc1cc(NC(=O)C2CCCCC2)n(-c2nc3ccccc3[nH]2)n1	?	4.47µM*	37.8	·	0.0%[46.1 µM]	?
COc1ccc(Nc2nc(N)nc(CSc3nc4cc(OC)ccc4s3)n2)cc1	-20.1%[46.1 µM]	·	-17.6	-12.4%	-22.3%[46.1 µM]	-22.6%
Cc1cccc(-n2c(N)cc(=O)nc2SCC(=O)Nc2cc(C)on2)c1	10.0%	0.3%	-32.4	-10.9%	10.5%	-12.9%
Cc1cc(C)nc(SCC(=O)Nc2ccc(N3CCOCC3)c(Cl)c2)n1	?	7.94µM*	-31.5	·	?	?
COc1ccc(CNS(=O)(=O)c2c(C)[nH]c(C)c2C(=O)N2CCCC2)cc1	·	1.3%	-62.0*	-13.5%[7.34 µM]	·	-2.2%[7.34 µM]
O=S(=O)(Oc1ccccc1)c1ccc(Cl)c(Cl)c1	0.0%[46.1 µM]	7.8%	-5.3	?	0.6%[46.1 µM]	4.2%
Cc1cc(N2CCOCC2)ccc1/C=C1\NC(=O)N(Cc2ccccc2)C1=O	·	?	8.6	·	·	·
COc1ccccc1C(=O)N/C(=N/c1nc(C)cc(C)n1)Nc1ccccc1	-8.7%[46.1 µM]	8.91µM*	87.5	-13.7%	?	-9.1%
O=C(NNc1c2ccccc2nc2ccccc12)c1ccccc1O	?	8.91µM*	-21.7	?	?	-28.7%
COc1ccc(Cl)cc1NC(=O)CN1c2ccccc2CC1C (stereo not given)	-17.4%	8.91µM*	?	-13.8%	?	-6.1%
COc1ccc(-c2nc3c4ccccc4ccn3c2CN2CCCCC2)cc1OC	·	11.2µM*	1.3	·	·	·
CCCc1c(-c2ccccc2F)ncn1CCc1ccccc1OC	·	·	-95.3*	-26.1%	·	-16.2%
CCN(CC)CCCNc1nc2ccccc2c2[nH]c3ccc(OC)cc3c12	?	?	-93.4*	?	?	10µM*
Cc1cc(Cl)ccc1NC(=O)COC(=O)c1cc([N+](=O)[O-])ccc1N1CCOCC1	-0.8%	2.51µM*	-23.8	i	?	-16.5%
COc1ccc(C)cc1NC(=O)CSc1nc(=O)n(Cc2ccccn2)c2c1CCC2	12.6%[46.1 µM]	·	-11.6	-17.0%	·	-25.3%
O=C(Nc1cccc2ncccc12)c1ccc([N+](=O)[O-])o1	?	25.1µM*	-99.8*	?	?	?
CCOc1ccc(N2CC(NC(=O)Cc3ccccc3)CC2=O)cc1 (stereo not given)	-5.7%[46.1 µM]	·	11.1	-10.8%	·	-10.7%
Cc1sc(NC(=O)c2ccco2)c(C(c2cccnc2)N2CCN(c3ccc(F)cc3)CC2)c1C (stereo not given)	·	11.2µM*	-100.0*	-0.5%	·	-21.8%
O=Cc1ccc(Sc2nnc(-c3ccccc3)o2)c([N+](=O)[O-])c1	-14.4%	-20.1%	·	·	?	·
Cc1cc(N2CCOCC2)ccc1/C=C1\NC(=O)N(Cc2ccccc2F)C1=O	?	3.98µM*	-5.3	·	2.5%	·
SMILES	LASV entry inh	HCV inhibitor	HCMV antiviral	VACV mCherry inh	Marburg entry inh	VACV Venus inh
O=C(CSCc1ccc([N+](=O)[O-])cc1)N/N=C/c1ccncc1	5.7%	3.4%	-62.7*	i	24.9%[46.1 µM]	-7.3%
CN(C)CCCN(C(=O)CCc1ccccc1)c1nc2c(F)cccc2s1	?	-69.1%	?	?	?	?
Cc1ccc(OCC(=O)Nc2cccc(C(=O)OCc3cc(=O)n4cc(C)sc4n3)c2)cc1	1.0%[46.1 µM]	·	?	-28.8%	·	-15.0%
CC1CCN2c3cc(Cl)ccc3CC3(C(=O)OC(C)(C)OC3=O)C2C1 (stereo not given)	·	·	·	-19.2%	·	-23.5%
Fc1cnc(N/N=C/c2ccc(-c3ccc(Br)cc3)o2)nc1N1CCOCC1	5.1%[46.1 µM]	16.1%	5.2	i	0.2%[46.1 µM]	-14.1%
C1=Nc2ccccc2/C1=C/c1ccccc1	·	·	·	-14.5%	·	-5.6%
O=C(Nc1cc(-c2nc3ccccc3o2)ccc1Cl)c1cccc2c(Cl)cccc12	1.0%[46.1 µM]	·	22.2	-5.0%	9.1%[46.1 µM]	-4.6%
Cc1cc(F)ccc1NC(=O)C1CCCN(C(=O)c2cnn(-c3ccccc3)c2-n2cccc2)C1 (stereo not given)	-23.2%[46.1 µM]	·	-25.1	-10.6%	5.2%[46.1 µM]	-16.4%
CC(CNC(=O)Cn1ccc2cc(S(=O)(=O)N3CCCCC3)ccc21)c1ccccc1 (stereo not given)	-7.5%[46.1 µM]	·	-19.7	-8.3%	·	-18.7%
Cc1ccc(SCC(=O)Nc2ccc(O)c(-c3nc4cc(C)ccc4o3)c2)cc1	26.6%[46.1 µM]	·	-15.8	?	?	?
CCOC(=O)c1sc(NC(=O)c2cccs2)cc1C	?	?	20.7	·	?	-24.6%
CCOC(=O)C1=C(CSc2nc3ccccc3s2)NC(=O)NC1c1cc(C)ccc1C (stereo not given)	?	?	?	-16.1%	?	-24.0%
COc1ccccc1C(=O)Nc1nnc(S(=O)(=O)N(C)c2ccc(Cl)cc2)s1	0.4%[46.1 µM]	·	5.6	-10.1%	·	-11.9%
Cc1ccc(N(CC(O)Cn2c3ccccc3c3ccccc32)S(C)(=O)=O)c(C)c1 (stereo not given)	1.0%	-5.2%	-100.9*	·	16.4µM*	·
CC(C)(C)n1nnnc1C(c1cccs1)N(Cc1ccccc1)Cc1cccnc1 (stereo not given)	3.4%	-2.1%	-39.2	-0.5%[1.46 µM]	-6.7%	-19.0%
Cc1cc(Nc2ccc(F)cc2)nc(-n2nc(C)cc2C)n1	-10.8%[46.1 µM]	·	-83.4*	-8.8%[7.34 µM]	·	-17.2%[7.34 µM]
CC(=O)c1c(C)[nH]c(C(=O)OCC(=O)Nc2cc(C(F)(F)F)ccc2N2CCOCC2)c1C	22.4µM*	-20.6%	-14.8	·	?	-14.3%
COc1ccc(CNC(=O)CN(C)c2nn3c(=O)cc(C)nc3s2)cc1	5.2%[46.1 µM]	·	4.9	-2.6%	-10.4%[46.1 µM]	1.7%
CN1C(=O)c2ccccc2Sc2ccc(NC(=O)Cc3c(F)cccc3Cl)cc21	?	·	-81.9*	-25.1%	·	-29.5%
Cc1c(O)ccc2c(CN3CCOCC3)cc(=O)oc12	·	6.9%	+	·	·	·
O=c1[nH]nc(Sc2ncnc3sccc23)n1CCc1ccccc1	?	-28.7%	-95.3*	·	?	·
O=C(N/N=C/c1ccccc1F)C(=O)N1CCCCCC1	0.7%[46.1 µM]	5.5%	-15.0	-12.6%	19.1%[46.1 µM]	3.3%
CCC(CC)C(=O)N1CCc2cc(OC)c(OC)cc2C1COc1ccc(C(=O)OC)cc1 (stereo not given)	-5.7%[46.1 µM]	·	3.4	-2.5%	·	-0.7%
Cc1ccc(C(=O)c2cc([N+](=O)[O-])ccc2N2CC(C)OC(C)C2)cc1 (stereo not given)	·	-20.4%	-14.7	·	·	·

Compound activity from PubChem BioAssay.
